Rows were chosen to be rich in hits. Some 9% of all compounds tested hit in one or more screens of this group.
HPGD inh: blocks human HPGD enzyme activity; purified HPGD, NADH fluorescence kinetic, PGE2 substrate; Potency, µM, actives largely listed as inhibitors; 4.3% of 150,000 active; AID 894; active means well fitted inhibition curve with a large enough effect, not every such curve was filed as active; inconclusive means small, poorly fitted or top-dose-only effect, or another doubt; inactive means no such curve, though single readings can be large or run the other way
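NADH formation kinetics: reaction with 30 uM PGE2 and 1 mM NAD+ (final), 20 nM enzyme, Tris-HCl pH 8 with Tween 20, after 15 min compound preincubation at room temperature. Fluorescence change, last versus first of five reads.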
HTT cytoprotect: protects HTT-Q103 PC12 cells, measured by ATP; PC12 HTT-Q103 induced, cytoprotection, ATP luminescence, 40 h; Potency, µM (series often up to 56.4 µM), usual class: activators; 0.14% of 230,000 active; further: nearly all actives have a fitted effect of over 45% in size
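PC12 cells with ecdysone-inducible HTT exon 1 Q103-GFP, induced with 100 nM tebufenozide and co-treated with library compounds in a dose series (1536-well, 1500 cells/well). Cytoprotection read as ATP content by ATPlite luminescence.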
ALDH1A1 block: blocks purified human ALDH1A1 activity; AID 1030; Purified ALDH1A1, NADH fluorescence, propionaldehyde substrate; Potency, µM (titrated, usually from 75.3 µM), hits mostly inhibitors; P00352; 7.3% of 220,000 active; active means well fitted inhibition curve with a large enough effect, not every such curve was filed as active; inconclusive means small, poorly fitted or top-dose-only effect, or another doubt; inactive means no such curve, though single readings can be large or run the other way
Target sequence (P00352 whole entry, looked up): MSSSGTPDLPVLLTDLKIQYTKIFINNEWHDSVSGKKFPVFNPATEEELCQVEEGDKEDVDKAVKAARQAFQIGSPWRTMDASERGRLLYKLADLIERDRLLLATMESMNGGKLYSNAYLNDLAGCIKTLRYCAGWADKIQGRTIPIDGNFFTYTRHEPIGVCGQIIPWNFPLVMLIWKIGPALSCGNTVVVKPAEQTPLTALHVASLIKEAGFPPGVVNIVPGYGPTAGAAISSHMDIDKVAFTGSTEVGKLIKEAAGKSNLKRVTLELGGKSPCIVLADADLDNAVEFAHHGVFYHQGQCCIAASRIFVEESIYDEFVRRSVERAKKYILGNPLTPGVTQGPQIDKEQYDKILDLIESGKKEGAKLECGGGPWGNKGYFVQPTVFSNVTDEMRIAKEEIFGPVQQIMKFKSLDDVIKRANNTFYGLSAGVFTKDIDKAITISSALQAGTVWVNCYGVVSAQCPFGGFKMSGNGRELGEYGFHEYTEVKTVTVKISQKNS
HTT aggregate: reduces HttQ103-GFP aggregates in PC12 cells; PC12 HttQ103-GFP aggregates, Acumen cytometry, 40 h; Potency, µM (series often up to 46.1 µM), hits mostly inhibitors; 1.1% of 220,000 active; AID 1688; further: nearly all actives have a fitted effect of over 60% in size
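Huntingtin Q103 exon 1–GFP aggregates in induced PC12 cells (100 nM tebufenozide) were quantified by cytometry from lysates, with compounds dosed in titration.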
KinaseGlo FLuc: counter-screen: inhibitors of Kinase-Glo firefly luciferase | Q27757 | 0.28% of 200,000 active | AID 1379 | Kinase-Glo luciferase, ATP luminescence, 8 min | Potency, µM (doses to about 38.3 µM), hits mostly inhibitors; further: nearly all actives have a fitted effect of over 60% in size
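Light output from Kinase-Glo luciferase with luciferin and 10 uM ATP in 50 mM imidazole pH 7.2, KCl, MgCl2, Tween 20, BSA; compound pin-delivered, 8-min ambient incubation, then luminescence read.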
LMNA splice mod: modulators of lamin A splicing. Potency, µM (highest dose often 46.1 µM), most hits filed as inhibitors. 0.01% of 200,000 active. AID 1487. HeLa LMNA splicing GFP/RFP minigene ratio, 48 h; active means well fitted inhibition curve with a large enough effect in the signal ratio, with a control signal flat, not every such curve was filed as active; inconclusive means small, poorly fitted or top-dose-only effect, or effect the other way, or a change in a side signal; the % refers to the signal ratio
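S3 HeLa stable clones carrying a lamin A-EGFP splicing minigene plus DsRed2 were seeded at 600 cells/well in Opti-MEM with 2% FBS, pin-dosed and incubated 48 h at 37°C. Acumen cytometry (488 nm) gave the GFP/RFP total-intensity ratio.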
Each line names hits and unclear results; the compound was inactive in the other large screens. Unless noted, the call rests on the fitted dose curve; in most records, active means well fitted curve in the direction sought with a large enough effect; inconclusive means small, poorly fitted or top-dose-only effect, or another doubt; inactive means no such curve, though single readings can be large; an effect the other way counts as inactive or inconclusive.

CN(C)c1ccc(N=Cc2nc(-c3ccccc3)oc2OC(=O)c2cccc(Cl)c2)cc1	HPGD inh inconclusive, ALDH1A1 block 13µM, HTT aggregate inconclusive
O=C(c1ccco1)N1CCN(C(=O)C(Sc2ccccc2)c2ccccc2)CC1 (configuration not stated)	ALDH1A1 block 14µM, HTT aggregate 10µM
NC(N)=N/N=C/c1cc([N+](=O)[O-])ccc1O	ALDH1A1 block inconclusive
Cc1ccccc1N1C(=O)C2ON(c3ccccc3)C(c3cccnc3)C2C1=O (configuration not stated)	none
S=C(c1c[nH]c2ccccc12)N1CCOCC1	ALDH1A1 block 20µM, LMNA splice mod inconclusive (no result: HPGD inh)
CCOc1ccc(/C(O)=C2/C(=O)C(=O)N(CC3CCCO3)C2c2ccc(C)o2)cc1 (configuration not stated)	ALDH1A1 block inconclusive
CC(C)OC(=O)C1C(=O)CC(C)(O)C(C(=O)OC(C)C)C1c1ccc(F)cc1 (configuration not stated)	HTT cytoprotect inconclusive
CCn1c(O)c(/C=N/N=C2CCCC2)c2ccc(C3=NNC(=O)CC3)cc21	HPGD inh 15.8µM, ALDH1A1 block inconclusive
COc1cc(CN/C(C)=C(\C#N)C(N)=O)cc(OC)c1OC	none
COC(=O)C(C)N1C(=O)S/C(=C\c2cc(C)n(-c3ccccn3)c2C)C1=O (configuration not stated)	ALDH1A1 block 22µM
Brc1ccc(OCc2ccccc2)c(CNCc2ccncc2)c1	ALDH1A1 block 2µM, HTT aggregate inconclusive
O=C(O)C1CC(=O)N(c2ccc(F)c(F)c2)C1 (configuration not stated)	none
CCCc1nc2sc3c(c2c(=O)n1NC(=O)CCC(=O)OC)CCCC3	none (no result: HPGD inh, ALDH1A1 block, KinaseGlo FLuc, LMNA splice mod)
Cc1ccc(-n2ncc3c(N4CCCC4)ncnc32)c(C)c1	HTT aggregate inconclusive, LMNA splice mod inconclusive
COC(=O)c1c(C)[nH]c(O)c1C=Nc1ccc(Oc2ccccc2)cc1	LMNA splice mod inconclusive (no result: HPGD inh)
N#Cc1cc2c(nc1SC1CC(=O)N(c3ccccc3)C1=O)CCC2 (configuration not stated)	none (no result: HTT cytoprotect)
COc1ccc([N+](=O)[O-])cc1NC(=S)NC(NC(=O)C(c1ccccc1)c1ccccc1)C(Cl)(Cl)Cl (configuration not stated)	ALDH1A1 block 20µM, HTT aggregate inconclusive, LMNA splice mod inconclusive
COCCN=C1NN=C(c2ccc(NC(C)=O)cc2)CS1	ALDH1A1 block inconclusive (no result: HPGD inh)
O=C(/C=C/c1ccccc1)NCCC1=CCCCC1	HPGD inh 28.2µM, LMNA splice mod inconclusive
ClC1(Cl)CC1Cn1c(C2CC2)nc2ccccc21 (configuration not stated)	HTT cytoprotect inconclusive, ALDH1A1 block 10µM (no result: HPGD inh)
O=C1c2ccccc2C(=O)N1CCCCN(C(=O)c1cccc([N+](=O)[O-])c1)c1ccc(Cl)cc1	ALDH1A1 block 3.2µM
Cc1nc2sc3c(c2c(=O)n1NC(=O)CCBr)CCCC3	ALDH1A1 block 14.1µM (no result: HPGD inh, LMNA splice mod)
COc1ccc(NCc2nnc(SCC(=O)c3ccc(OC)cc3)n2C)cc1	ALDH1A1 block 6.31µM
CCOc1ccc(C(=O)CSc2nnc(C3CC3)n2C)cc1	ALDH1A1 block 7.94µM
Cc1ccc(CNC(=O)Cc2cccs2)cc1	HPGD inh 16µM
O=C(CCc1ccccc1)NNC(=O)c1ccccn1	HTT aggregate 13µM (no result: HPGD inh, LMNA splice mod)
O=C(CC(Nc1cccc(Cl)c1Cl)C(=O)OCC(=O)c1cccs1)c1ccccc1 (configuration not stated)	ALDH1A1 block inconclusive, HTT aggregate inconclusive
Cc1ccc(S(=O)(=O)N(Cc2cc3cc4c(cc3[nH]c2=O)OCCO4)CC2CCCO2)cc1 (configuration not stated)	HPGD inh inconclusive, ALDH1A1 block inconclusive
Cc1ccccc1C(=O)NCCCc1ccccc1	HPGD inh 14µM (no result: HTT cytoprotect)
COc1ccccc1C1=NNC(=NCc2ccccc2)SC1	ALDH1A1 block inconclusive (no result: HPGD inh)
COc1ccc(Cl)cc1C(=O)Nn1c(-c2cccs2)nc2ccccc2c1=O	HPGD inh inconclusive, LMNA splice mod inconclusive
COc1ccc(Cl)cc1NC(=S)NCc1ccccn1	HPGD inh inconclusive, ALDH1A1 block inconclusive
O=C(OC1Cc2c(O)cc(O)cc2OC1c1cc(O)c(O)c(O)c1-c1c(C2Oc3cc(O)cc(O)c3CC2OC(=O)c2cc(O)c(O)c(O)c2)cc(O)c(O)c1O)c1cc(O)c(O)c(O)c1 (configuration not stated)	HPGD inh 22µM (no result: HTT cytoprotect, HTT aggregate)
